In the library only some 4.2% were active in any assay of this set; here they are far more common.
Mtb FBA inh = Mtb FBA enzyme inhibitors, primary screen, biochemical, fluorescence, strain H37Rv | Fructose-bisphosphate aldolase (Mycobacterium tuberculosis (strain ATCC 25618 / H37Rv)), … | purified M. tuberculosis FBA, fluorescence read-out | inhibition, % at 1 µM | AID 588726, 2011 | actives 2.3% (n = 360,000); in the data active means inhibition above about 27%;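 further: 0% = vehicle and 100% = reference inhibitor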
GDH-TPI counter = GDH-TPI coupling enzyme inhibitors, primary screen, artefact control for M. tuberculosis FBA inhibitor project, biochemical, absorbance, full deck; actives 1.2% (n = 360,000); inhibition, % at 4.8 µM; GDH-TPI coupled enzyme counterscreen, NADH absorbance; AID 588335, 2011;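 further: 0% = DMSO wells and 100% = wells lacking the enzyme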
RecA splice inh = Mtb RecA intein splicing inhibitors, primary screen, biochemical, fluorescence, HTS | cell-free RecA intein splicing | inhibition, % (test concentration not listed) | actives 0.75% (n = 290,000) | AID 2221, 2009; in the data active means inhibition above about 30%;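 further: 0% = vehicle wells and 100% = reference inhibitor control wells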
Target sequence (P9WHJ3 whole entry, looked up, canonical isoform): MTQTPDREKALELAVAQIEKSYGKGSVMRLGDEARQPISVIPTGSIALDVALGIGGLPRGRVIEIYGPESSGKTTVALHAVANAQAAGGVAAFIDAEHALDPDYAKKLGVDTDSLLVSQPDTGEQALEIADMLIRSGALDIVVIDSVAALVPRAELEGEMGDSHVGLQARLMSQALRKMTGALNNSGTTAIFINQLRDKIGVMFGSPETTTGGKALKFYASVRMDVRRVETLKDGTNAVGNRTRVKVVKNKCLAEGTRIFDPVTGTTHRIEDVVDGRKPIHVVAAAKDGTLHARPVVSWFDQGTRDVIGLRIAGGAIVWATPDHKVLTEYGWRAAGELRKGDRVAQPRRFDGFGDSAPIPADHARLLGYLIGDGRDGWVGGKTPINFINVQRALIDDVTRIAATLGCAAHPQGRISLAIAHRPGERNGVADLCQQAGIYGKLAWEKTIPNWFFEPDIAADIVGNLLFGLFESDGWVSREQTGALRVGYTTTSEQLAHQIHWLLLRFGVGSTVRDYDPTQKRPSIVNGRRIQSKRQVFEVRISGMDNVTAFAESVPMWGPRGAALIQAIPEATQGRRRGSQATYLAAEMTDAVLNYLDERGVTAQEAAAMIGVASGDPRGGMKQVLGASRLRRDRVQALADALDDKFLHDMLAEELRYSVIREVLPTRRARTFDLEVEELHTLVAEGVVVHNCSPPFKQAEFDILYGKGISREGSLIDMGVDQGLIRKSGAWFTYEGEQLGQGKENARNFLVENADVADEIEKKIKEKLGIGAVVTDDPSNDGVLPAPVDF
CCHF vOTU inh = CCHFV vOTU protease inhibitors, primary screen, biochemical, Pep-AMC substrate, fluorescence; inhibition, % at 11.5 µM; Crimean-Congo hemorrhagic fever virus L polyprotein viral ovarian tumor (vOTU) protease …; AID 651958, 2012; actives 0.55% (n = 370,000); further: 0% = vehicle wells with enzyme and 100% = no enzyme wells
Active calls of the source: *; x = not tested or not shown; + = active, no number. Unless noted, no stated cut-off is given here; in the data, active means inhibition above about 30%; inactive means the rest.

SMILES	Mtb FBA inh	GDH-TPI counter	RecA splice inh	CCHF vOTU inh
COc1cccc(CNC(=O)c2ccccc2NC(=O)C2=C(C)OCCS2)c1OC	-1	0	2	-4
CCOC(=O)N1CCN(C(=O)c2ccc3c(c2)N(Cc2ccccc2)CCS3)CC1	11	5	6	-12
N#CC1=C(N)Oc2n[nH]c(-c3ccc(F)cc3)c2C1c1ccncc1 (centres undefined)	1	2	62*	6
COc1ccc(/C=C\C(=O)c2c(O)ccc3c(C)cc(=O)oc23)cc1	3	49*	1	8
O=C(Nc1ncc2c(n1)-c1ccccc1OC2)c1ccc(F)cc1	+	14	-2	-158
CCC1(C)Cc2ccccc2-c2nc(NCCCO)[nH]c(=O)c21 (centres undefined)	140*	9	2	-158
CCCC(=O)Nc1c2c(nc3ccccc13)N(c1ccccc1)CC2	192*	10	-8	x
COc1cc(NC(=O)Cc2ccccc2)ccc1NC(=O)c1ccccc1	-7	-4	-2	2
Cc1cc(C(=O)N2CCC2(C)C(=O)NS(=O)(=O)c2ccc(Cl)cc2)nn1C (centres undefined)	-1	5	x	14
CCOC(=O)[C@]12CCCC=C1N(CCC1=CCCCC1)C(=O)[C@H](CC(=O)NCc1cccs1)C2	x	x	x	2
COc1ccc2oc(-c3ccco3)cc(=O)c2c1	116*	54*	-2	-184
COc1cc(NC(=S)NC(=O)C(C)C)ccc1NC(=O)c1cc2ccccc2o1	4	14	0	-3
C/C(=N\Nc1ccc(Cl)c(C(=O)O)c1)c1ccccn1	1	37*	-3	-6
CCCC1=[N+](CC(=O)c2ccccc2)CCn2c(C)ccc21	-4	35*	x	-11
O=C(COc1cccnc1[N+](=O)[O-])c1ccc(Cl)s1	4	-7	-7	17
COc1cc(/C=N/N=C(/N)c2nonc2N)cc(Br)c1OCc1ccccc1C	1	34*	1	23
CC(C)C(=O)Nc1nc2cc3c(cc2s1)OCO3	-3	9	0	1
CCCN(CC(=O)Nc1ccc(Cl)cc1Cl)C(=O)/C=C/c1cccc([N+](=O)[O-])c1	1	0	1	-7
Cc1cccnc1NC(=S)NC(=O)/C=C/c1ccco1	0	16	-6	11
Cn1c(-c2cc3ccccc3oc2=O)nc2ccccc21	1	17	-1	8
O=C(O)c1ccc(-c2ccc(-c3ccccc3)cc2)s1	118*	27	2	x
CCC(C)c1ccc(NC(=O)C2CC3CCC2C3)cc1 (centres undefined)	0	5	10	8
CCCN(CC(=O)Nc1ccccc1OC)C(=O)C1=COCCO1	0	6	x	-3
Nc1nc(N)c2nc(-c3ccccc3)c(N)nc2n1	x	33*	-49	-276
Cc1ccc2nc(-c3ccccc3)c(NC(=O)c3ccco3)n2c1	-1	0	-1	2
SMILES	Mtb FBA inh	GDH-TPI counter	RecA splice inh	CCHF vOTU inh
O=C1NC(=O)/C(=C/c2cccc(O)c2)N1	-2	7	1	2
COc1ccc(/C=N/NC(=O)c2nnn(-c3nonc3N)c2-c2cccs2)c(OC)c1	-1	46*	-2	18
COCCCNC(=S)N(CCCO)Cc1cc2cc3c(cc2[nH]c1=O)OCO3	22	32*	x	-14
CC(=O)n1cc(/C=N/NC(=O)c2ccc([N+](=O)[O-])cc2)c2ccccc21	-2	32*	2	1
CC1=NN(c2ccccc2)C(=O)/C1=C/c1c(O)[nH]c(=O)[nH]c1=O	-3	1	43*	18
CCCCC(=O)Nc1nc(-c2ccc(S(=O)(=O)N3CCOCC3)cc2)cs1	36*	-1	1	2
O=C1c2ccccc2C(O)(c2ccccc2)N1c1ccncc1 (centres undefined)	1	-10	1	8
Cc1cc2nc(-c3cccnc3SCC(=O)NC(C)C)[nH]c2cc1C	19	3	-2	-15
CCN(CC)S(=O)(=O)c1ccc(N/N=C/c2cccnc2)nc1	0	73*	3	10
CC(=O)c1ccc(N2CCN(C(=O)CCCn3c(=S)[nH]c4cc5c(cc4c3=O)OCO5)CC2)cc1	0	35*	x	9
Nc1cc(-c2cccc([N+](=O)[O-])c2)[nH]n1	-8	5	8	-3
CC1(CCc2ccc3c(c2)OCO3)NCCc2c1[nH]c1ccccc21 (centres undefined)	1	-3	1	15
c1cnc2c(-c3cccc4nccn34)cccc2c1	5	-3	x	9
CC1CCCCC1NC(=O)NC(=O)COC(=O)c1nccnc1N (centres undefined)	118*	16	x	-142
CCn1c(=O)c2cc(C(=O)Nc3ccc(OC)cc3OC)sc2c2ccccc21	0	0	-20	-6
O=C(CN1C(=O)c2cccc3cccc1c23)NCC1CCCO1 (centres undefined)	5	8	-10	-1
CN1/C(=C\C(=O)COC(=O)Cn2nnc(-c3ccccc3)n2)C(C)(C)c2ccccc21	1	34*	6	0
O=C(CCc1nnc2ccc(N3CCC4(CC3)OCCO4)nn12)NCc1ccccc1Cl	-1	-2	-2	10
CCn1c(=O)c2[nH]c(Cl)nc2n(CC)c1=O	-2	11	x	1
CN1C(=O)C(=O)N(CC(=O)Nc2ccccc2OC(F)F)C1=O	0	1	x	6
CC(=O)c1ccc(N2CCN(c3ccc(C(N)=O)cc3[N+](=O)[O-])CC2)cc1	-9	33*	-1	-2
CC(NC(=O)c1ccncc1)c1ccccc1 (centres undefined)	0	5	-3	0
COc1ccc(NC(=O)N(C)C[C@H]2Oc3ccc(NC(=O)c4ccncc4)cc3C(=O)N([C@H](C)CO)C[C@@H]2C)cc1	2	4	x	-6
COc1ccc(Nc2oc(-c3ccc(Cl)cc3)nc2C#N)cc1	-2	28	-1	2
C=CCN(CC#Cc1cccnc1)Cc1ccc(OC)cc1OC	x	x	x	4
SMILES	Mtb FBA inh	GDH-TPI counter	RecA splice inh	CCHF vOTU inh
Cc1nn(-c2ccccc2)c(Cl)c1C1C(C#N)=C(N)Oc2n[nH]c(C)c21 (centres undefined)	-1	6	62*	1
CCOC(=O)C(C)Sc1nnc2c3ccccc3n(C)c2n1 (centres undefined)	0	32*	1	18
COc1cc2c(cc1OC)C(c1ccc(-c3ccc(Cl)cc3Cl)o1)=NCC2	2	32*	0	4
CCn1cc(C(=O)N2CCN(c3ccc(C(C)=O)cc3)CC2)c2cc(OC)c(OC)cc2c1=O	2	36*	x	5
N/C(=N\N=C\c1ccc2c(c1)OCO2)c1nonc1N	2	32*	-1	16
COc1ccccc1[C@@H]1C(c2ccccc2)=NN(c2ccc(Br)cc2)[C@H]1C(=O)N1CCOC1=O	30*	2	x	-29
O=C(NNC(=O)c1ccncc1)Nc1ccc(N=Nc2ccccc2)cc1	-2	37*	x	9
CCc1cc(=O)oc2cc(C)cc(OCC(=O)N3CCC(C(=O)NC(C)C)(c4ccccc4)CC3)c12	66*	2	3	-15
CN(Cc1ccccc1)C(=O)c1[nH]cnc1C(=O)Nc1ccc(Br)cc1F	4	14	x	10

Bioassay records as filed in PubChem.
